Laboratory results reported in PubChem BioAssay AID687021 (Broad Institute, 2013).
Unmarked numbers belong to inactive results. Calls of active or inactive are those of the source.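 How the source made its calls: active means compounds lowering luciferase light whose fitted half-effect concentration is at most twice the top tested dose; inconclusive means flat curve with 30 to 70% inhibition, or poor fit; inactive means the rest.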

test: luciferase signal loss, tTA control fusion, HeLa F-luc tTA cells, dry powder, counter-screen for HIV Env fusion inhibitor project, dose response (AID 687021); details: luciferase luminescence counterscreen; series mostly up to 35 µM; activity change, negative = inhibition: at the top concentration

Row | Structure (SMILES) | outcome | activity change, negative = inhibition
1 | O=S(=O)(NCc1ccncc1)c1ccc2c(c1)OCCO2 | inactive | 
2 | C[C@H]1CN([C@@H](C)CO)C(=O)c2ccccc2-c2ccccc2CO[C@H]1CN(C)S(=O)(=O)c1ccccc1C#N |  | 39.5%
3 | COC(=O)COc1ccc(S(=O)(=O)NCc2ccncc2)cc1 |  | 32.8%
4 | Clc1ccc2c(c1)C(C1=NCCN1)c1ccccc1CS2 (centres undefined) | inactive | 
5 | Cc1ccc(C)n1-c1ccc(C(=O)O)c(O)c1 |  | -8.69%
6 | COc1ccc(-c2nn(C)c(=O)c3ccccc23)cc1NC(=O)Cn1nc(C)c2ccccc2c1=O | inactive | 
7 | Cc1ccc(S(=O)(=O)Nc2cccc3c2O[C@@H](CN(C)Cc2ccc(Cl)c(Cl)c2)[C@@H](C)CN([C@H](C)CO)C3=O)cc1 |  | 61.2% [at 11 µM]
8 | Cc1noc(C)c1S(=O)(=O)Nc1cccc2c1O[C@H](CN(C)Cc1ccc(C(F)(F)F)cc1)[C@H](C)CN([C@H](C)CO)C2=O |  | 109%
9 | CCOc1ccc(S(=O)(=O)NCc2ccccc2)cc1 |  | 8.56%
10 | Cc1ccc(S(=O)(=O)N(C)C[C@@H]2Oc3ccc(NS(=O)(=O)c4c(C)noc4C)cc3CC(=O)N([C@H](C)CO)C[C@@H]2C)cc1 |  | 54.9%
11 | CCCC#Cc1ccc2c(c1)O[C@@H](CN(C)S(=O)(=O)c1cccc(F)c1)[C@@H](C)CN([C@H](C)CO)S2(=O)=O |  | 30.7%
12 | Cn1c(C(=O)N2CCN(c3nc4ccccc4s3)CC2)cc2sccc21 |  | 67.4%
13 | COc1ccc(-c2cc(C(=O)NNC(=S)NC(=O)c3c(-c4ccccc4)noc3C)[nH]n2)cc1 |  | -6.56%
14 | Cc1noc(C)c1S(=O)(=O)Nc1cccc2c1O[C@@H](CN(C)Cc1ccc(C(F)(F)F)cc1)[C@H](C)CN([C@H](C)CO)C2=O |  | 39.5%
